What all share (conditions): mRNA level, 48 h; actives raise or lower the signal
Read-out in assay [1]: BCL2L11 (gene 10018)
Description: LTEA_HepaRG_BCL2L11: Life Technologies and Expression Analysis (LTEA) Assay for Bcl-2 (BCL2L11) gene using HepaRG (AID 2283473). A digest of the protocol:
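HepaRG, 48 h exposure, 8-pt half-log series from 100 uM in 0.5% DMSO, duplicates; qRT-PCR (Fluidigm TaqMan) for BCL2L11, housekeeping-normalized; bidirectional curve fit relative to DMSO baseline.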

Read-out in assay [2]: Apolipoprotein A-V (APOA5) gene, APOA5 (gene 116519)
Description: LTEA_HepaRG_APOA5: Life Technologies and Expression Analysis (LTEA) Assay for Apolipoprotein A-V (APOA5) gene using HepaRG (AID 2283474). A digest of the protocol: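 HepaRG, 48 h chemical exposure in serum-free induction medium, 8-pt half-log series (top 100 uM), 0.5% DMSO vehicle, duplicates. Readout: APOA5 mRNA by qRT-PCR, housekeeping-normalized; bidirectional fit vs DMSO baseline.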

Read-out in assay [3]: Apoptosis regulator Bcl-2 (Homo sapiens) (UniProt P10415)
Briefly: LTEA_HepaRG_BCL2: Life Technologies and Expression Analysis (LTEA) Assay for Bcl-2 gene using HepaRG (AID 2283475). In short, it runs like this:
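qRT-PCR of BCL2 transcript, normalized to three housekeeping genes (ACTB, GAPDH, POLR2A), after 48 h chemical exposure of HepaRG cells; concentrations top 100 uM with half-log dilutions, 0.5% DMSO vehicle, duplicates; changes up or down fitted relative to vehicle.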

Read-out in assay [4]: Bcl-2 (BID) gene, BID (gene 637)
Description: LTEA_HepaRG_BID: Life Technologies and Expression Analysis (LTEA) Assay for Bcl-2 (BID) gene using HepaRG (AID 2283476). In short, it runs like this:
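Duplicate 48 h treatments of HepaRG cells in serum-free induction medium spanned 100 uM downward in half-log steps, 0.5% DMSO. Transcript change quantified by qRT-PCR against three housekeeping genes, fitted up or down versus DMSO.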

Read-out in assay [5]: Caspase-3 (Homo sapiens) (UniProt P42574)
Description: LTEA_HepaRG_CASP3: Life Technologies and Expression Analysis (LTEA) Assay for cysteine-aspartic acid protease (CASP3) using HepaRG (AID 2283477). In short, it runs like this:
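HepaRG, 48 h exposure, 8 conc. (top 100 uM, half-log steps, duplicate), 0.5% DMSO vehicle; qRT-PCR of CASP3 transcript, housekeeping-normalised (ACTB/GAPDH/POLR2A); bidirectional curve fit vs DMSO baseline.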

Read-out in assay [6]: Cytochrome P450 (CYP24A1), CYP24A1 (gene 1591)
Briefly: LTEA_HepaRG_CYP24A1: Life Technologies and Expression Analysis (LTEA) Assay for Cytochrome P450 (CYP24A1) using HepaRG (AID 2283478). In short, it runs like this:
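qRT-PCR read-out: CYP24A1 transcript levels normalized to three housekeeping genes, bidirectional curve fits against 0.5% DMSO baseline. Human HepaRG cells treated 48 h with chemicals at eight concentrations from 100 uM in half-log steps.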

Read-out in assay [7]: Cytochrome P450 (CYP1A2), CYP1A2 (gene 1544)
Description: LTEA_HepaRG_CYP1A2: Life Technologies and Expression Analysis (LTEA) Assay for Cytochrome P450 (CYP1A2) using HepaRG (AID 2283479). A digest of the protocol:
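HepaRG, 48 h exposure, top 100 uM, half-log 8-pt, 0.5% DMSO vehicle, duplicates. Readout: TaqMan qRT-PCR of CYP1A2 mRNA, housekeeping-normalized (ACTB/GAPDH/POLR2A). Gain/loss fit relative to DMSO baseline.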

Read-out in assay [8]: cysteine-aspartic acid protease (CASP8), CASP8 (gene 841)
Briefly: LTEA_HepaRG_CASP8: Life Technologies and Expression Analysis (LTEA) Assay for cysteine-aspartic acid protease (CASP8) using HepaRG (AID 2283480). In short, it runs like this: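 Concentration-response in duplicate up to 100 uM (half-log steps, 0.5% DMSO) on differentiated HepaRG cultures for 48 h. Expression change of CASP8 mRNA is determined by TaqMan qRT-PCR with housekeeping-gene normalization.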

Read-out in assay [9]: Cytochrome P450 (CYP2B6), CYP2B6 (gene 1555)
Briefly: LTEA_HepaRG_CYP2B6: Life Technologies and Expression Analysis (LTEA) Assay for Cytochrome P450 (CYP2B6) using HepaRG (AID 2283481). In short, it runs like this: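 Read-out is CYP2B6 mRNA by TaqMan qRT-PCR, normalized to three housekeeping genes and fitted bidirectionally against 0.5% DMSO baseline. Human HepaRG cells received test chemicals for 48 h, top concentration 100 uM, half-log dilutions.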

Read-out in assay [10]: Cytochrome P450 2C19 (Homo sapiens) (UniProt P33261)
Briefly: LTEA_HepaRG_CYP2C19: Life Technologies and Expression Analysis (LTEA) Assay for CYP2C19 using HepaRG (AID 2283482). In short, it runs like this: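 HepaRG, 48 h chemical exposure, 8-pt half-log series from 100 uM in 0.5% DMSO, duplicates. Readout: CYP2C19 mRNA by TaqMan qRT-PCR, housekeeping-normalized. Bidirectional fit vs DMSO baseline; phenobarbital 1mM as induction control.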

Read-out in assay [11]: CYP2C8 (gene 1558)
Description: LTEA_HepaRG_CYP2C8: Life Technologies and Expression Analysis (LTEA) Assay for CYP2C8 using HepaRG (AID 2283483). In short, it runs like this:
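This is a transcriptional endpoint in HepaRG cultures: 48 h exposure, highest concentration 100 uM. CYP2C8 mRNA is quantified by TaqMan qRT-PCR.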

Read-out in assay [12]: CYP2C9 (gene 1559)
Briefly: LTEA_HepaRG_CYP2C9: Life Technologies and Expression Analysis (LTEA) Assay for CYP2C9 using HepaRG (AID 2283484). In short, it runs like this:
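Eight-point concentration-response (highest 100 uM, half-log dilutions) in HepaRG cells for 48 h; CYP2C9 expression by qRT-PCR normalized to ACTB, GAPDH, POLR2A. Bidirectional fit, DMSO baseline.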

Read-out in assay [13]: CYP2E1 (gene 1571)
Description: LTEA_HepaRG_CYP2E1: Life Technologies and Expression Analysis (LTEA) Assay for CYP2E1 using HepaRG (AID 2283485). In short, it runs like this: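 CYP2E1 transcript measured by Fluidigm qRT-PCR against three housekeeping genes in human HepaRG cells treated 48 h (top 100 uM, half-log steps, 0.5% DMSO vehicle). Gain or loss fitted relative to DMSO baseline.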

Read-out in assay [14]: CYP4A11 (gene 1579)
Description: LTEA_HepaRG_CYP4A11: Life Technologies and Expression Analysis (LTEA) Assay for CYP4A11 using HepaRG (AID 2283486). In short, it runs like this: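 CYP4A11 transcript levels were quantified by TaqMan qRT-PCR after HepaRG human liver cells were treated for 48 hours with test chemicals (top 100 uM, half-log dilutions, 0.5% DMSO). Gain or loss of signal was fitted relative to DMSO.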

Read-out in assay [15]: Cytochrome P450 3A4 (Homo sapiens) (UniProt P08684)
Description: LTEA_HepaRG_CYP3A4: Life Technologies and Expression Analysis (LTEA) Assay for CYP3A4 using HepaRG (AID 2283487). A digest of the protocol: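 Differentiated HepaRG cells in serum-free induction medium exposed in duplicate for 48 h to 8 half-log concentrations up to 100 uM in 0.5% DMSO. CYP3A4 mRNA measured by qRT-PCR normalized to ACTB, GAPDH and POLR2A; bidirectional fit versus DMSO.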

Read-out in assay [16]: DNA damage-inducible transcript 3 (DDIT3), DDIT3 (gene 1649)
Briefly: LTEA_HepaRG_DDIT3: Life Technologies and Expression Analysis (LTEA) Assay for DNA damage-inducible transcript 3 (DDIT3) using HepaRG (AID 2283488). A digest of the protocol: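 DDIT3 transcript was quantified by qRT-PCR with ACTB/GAPDH/POLR2A normalization after 48 h chemical treatment of differentiated HepaRG cells in 0.5% DMSO. Dosing was eight-point, half-log, top 100 uM, duplicate wells. Curves fitted bidirectionally versus DMSO.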

Read-out in assay [17]: Pro-epidermal growth factor (Homo sapiens) (UniProt P01133)
Briefly: LTEA_HepaRG_EGF: Life Technologies and Expression Analysis (LTEA) Assay for Epidermal growth factor (EGF) using HepaRG (AID 2283489). In short, it runs like this:
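qRT-PCR readout of EGF transcript after 48 h chemical exposure of HepaRG cells; eight concentrations from 100 uM down in half-log steps, duplicate wells, 0.5% DMSO vehicle. Bidirectional curve fitting against DMSO baseline.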

Read-out in assay [18]: Early growth response protein 1 (EGR1) transcription factor, EGR1 (gene 1958)
Briefly: LTEA_HepaRG_EGR1: Life Technologies and Expression Analysis (LTEA) Assay for Early growth response protein 1 (EGR1) transcription factor using HepaRG (AID 2283490). In short, it runs like this:
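EGR1 expression change in human HepaRG after 48 h chemical exposure, assessed by housekeeping-normalized qRT-PCR; concentration-response up to 100 uM, fitted in both directions against DMSO controls.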

Read-out in assay [19]: Ezrin (EZR), EZR (gene 7430)
Briefly: LTEA_HepaRG_EZR: Life Technologies and Expression Analysis (LTEA) Assay for Ezrin (EZR) using HepaRG (AID 2283491). A digest of the protocol: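 Differentiated human HepaRG cells, 48 h after plating, were exposed in serum-free induction medium for 48 hours to eight half-log concentrations up to 100 uM in 0.5% DMSO. EZR mRNA was measured by TaqMan qRT-PCR, normalized to ACTB, GAPDH and POLR2A, and fitted bidirectionally against DMSO.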

Read-out in assay [20]: Cytochrome P450 3A7 (Homo sapiens) (UniProt P24462)
Description: LTEA_HepaRG_CYP3A7: Life Technologies and Expression Analysis (LTEA) Assay for CYP3A7 using HepaRG (AID 2283492). In short, it runs like this: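 CYP3A7 transcript levels were read by TaqMan qRT-PCR on Fluidigm arrays after 48 h chemical exposure of human HepaRG cells, with housekeeping-gene normalisation. Eight half-log concentrations up to 100 uM in 0.5% DMSO were tested in duplicate.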

Structures are written as SMILES. Active and inactive are the calls of the source. Rule for the calls: active = hit-call score of the fitted dose curve at least 0.9, where 1 is the maximum; inactive = score below 0.9.

Sequence of Cytochrome P450 2C19 (Homo sapiens) (P33261 whole entry, looked up): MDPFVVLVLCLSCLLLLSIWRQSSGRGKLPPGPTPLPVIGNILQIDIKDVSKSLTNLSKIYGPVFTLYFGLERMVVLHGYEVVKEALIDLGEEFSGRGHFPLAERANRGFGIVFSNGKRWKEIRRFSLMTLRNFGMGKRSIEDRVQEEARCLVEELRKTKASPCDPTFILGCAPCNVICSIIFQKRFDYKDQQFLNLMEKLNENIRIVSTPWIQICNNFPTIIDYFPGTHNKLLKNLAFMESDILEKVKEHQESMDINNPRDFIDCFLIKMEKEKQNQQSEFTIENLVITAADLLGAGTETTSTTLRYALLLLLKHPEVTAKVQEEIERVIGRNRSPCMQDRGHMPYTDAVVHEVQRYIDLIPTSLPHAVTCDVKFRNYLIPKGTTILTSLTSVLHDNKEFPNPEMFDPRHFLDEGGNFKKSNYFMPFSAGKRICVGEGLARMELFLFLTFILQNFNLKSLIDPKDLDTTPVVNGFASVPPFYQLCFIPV
Sequence of Cytochrome P450 3A4 (Homo sapiens) (P08684 whole entry, looked up): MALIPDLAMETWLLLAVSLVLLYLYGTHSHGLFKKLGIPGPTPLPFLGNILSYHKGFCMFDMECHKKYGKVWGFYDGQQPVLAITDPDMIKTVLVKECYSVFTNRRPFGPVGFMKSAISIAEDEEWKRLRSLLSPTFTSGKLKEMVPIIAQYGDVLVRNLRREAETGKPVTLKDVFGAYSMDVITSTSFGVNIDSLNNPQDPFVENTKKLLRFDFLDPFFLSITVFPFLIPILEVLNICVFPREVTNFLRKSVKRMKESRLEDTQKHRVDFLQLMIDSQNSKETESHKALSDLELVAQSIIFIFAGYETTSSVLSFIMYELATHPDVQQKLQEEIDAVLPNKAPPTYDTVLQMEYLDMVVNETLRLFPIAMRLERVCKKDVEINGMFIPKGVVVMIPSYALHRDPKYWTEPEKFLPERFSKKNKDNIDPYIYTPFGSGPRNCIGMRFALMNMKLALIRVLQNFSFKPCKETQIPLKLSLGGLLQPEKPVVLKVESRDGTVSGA
Sequence of Caspase-3 (Homo sapiens) (P42574 whole entry, looked up): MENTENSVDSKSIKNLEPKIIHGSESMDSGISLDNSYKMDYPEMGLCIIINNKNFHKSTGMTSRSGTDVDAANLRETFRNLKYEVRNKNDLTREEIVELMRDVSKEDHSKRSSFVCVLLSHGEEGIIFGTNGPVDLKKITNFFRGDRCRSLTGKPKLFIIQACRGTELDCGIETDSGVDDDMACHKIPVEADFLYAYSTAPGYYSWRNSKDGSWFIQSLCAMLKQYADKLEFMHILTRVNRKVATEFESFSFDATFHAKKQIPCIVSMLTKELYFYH
Sequence of Cytochrome P450 3A7 (Homo sapiens) (P24462 whole entry, looked up): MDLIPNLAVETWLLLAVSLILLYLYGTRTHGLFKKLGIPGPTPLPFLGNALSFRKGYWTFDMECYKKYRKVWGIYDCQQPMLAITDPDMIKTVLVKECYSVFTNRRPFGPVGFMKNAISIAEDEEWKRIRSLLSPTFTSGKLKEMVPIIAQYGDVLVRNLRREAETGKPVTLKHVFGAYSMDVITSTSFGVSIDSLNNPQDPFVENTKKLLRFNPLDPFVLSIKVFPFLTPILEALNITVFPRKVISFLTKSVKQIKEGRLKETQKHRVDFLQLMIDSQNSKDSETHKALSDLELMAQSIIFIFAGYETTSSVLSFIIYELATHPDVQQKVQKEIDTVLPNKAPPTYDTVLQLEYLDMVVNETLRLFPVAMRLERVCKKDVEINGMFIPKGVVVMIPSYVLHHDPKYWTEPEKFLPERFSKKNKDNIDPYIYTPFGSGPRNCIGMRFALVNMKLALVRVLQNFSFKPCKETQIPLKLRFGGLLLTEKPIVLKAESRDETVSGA
Sequence of Apoptosis regulator Bcl-2 (Homo sapiens) (P10415 whole entry, looked up): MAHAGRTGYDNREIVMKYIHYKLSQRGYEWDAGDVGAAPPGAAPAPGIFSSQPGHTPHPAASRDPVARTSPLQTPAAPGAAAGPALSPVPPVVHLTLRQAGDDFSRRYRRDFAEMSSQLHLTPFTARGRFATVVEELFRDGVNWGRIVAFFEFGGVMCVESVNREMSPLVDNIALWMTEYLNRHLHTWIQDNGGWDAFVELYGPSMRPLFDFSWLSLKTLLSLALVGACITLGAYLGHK

One may read the AC50 as the midpoint of the concentration-response curve, whichever way the signal moves. Consider `COP(=S)(OC)SCN1C(=O)c2ccccc2C1=O`, for which the outcome in assay [1], in assay [2], in assay [3], in assay [4], in [5] and in assay [6] was inactive. The outcome in assay [8], in assay [10], in assay [11], in assay [12], in [13] and in assay [14] was inactive. Besides, the outcome in assay [15], in assay [16], in assay [17], in assay [18], in assay [19] and in [20] was inactive. Besides, the AC50 is 22.3 µM (active) in assay [7] and 50 µM (active) in assay [9].
In the case of `Oc1ccccc1Cl`, the molecule was classed as inactive in [1], in [2], in assay [3], in assay [4], in assay [5] and in assay [6]. The molecule was called inactive in assay [7], in assay [8], in assay [9], in [10], in assay [11] and in [12]. For the same molecule, the outcome in assay [13], in assay [14], in [15], in [16], in assay [17] and in assay [18] was inactive. Moreover, the call in assay [19] and in assay [20] was inactive.
Turning to `[O-][Cl+]O`, the outcome in assay [1], in assay [2], in assay [3], in [4], in [5] and in assay [6] was inactive. For the same molecule, the call in assay [7], in assay [8], in assay [9], in [10], in assay [11] and in assay [12] was inactive. Also, the call in [13], in assay [14], in [15], in assay [16], in assay [18] and in assay [19] was inactive. Also, the result in [20] was inactive.
`CCCCCCCCOC(=O)c1ccc(C(=O)OCCCCCCCC)c(C(=O)OCCCCCCCC)c1`: the molecule was classed as inactive in assay [1], in assay [2], in assay [3], in assay [4], in [5] and in assay [6]. For the same molecule, the molecule was called inactive in assay [8], in assay [10], in assay [11], in assay [12], in [13] and in [14]. The outcome in assay [15], in assay [16], in assay [17], in [18], in [19] and in assay [20] was inactive. Further, the AC50 in [7] is 50.5 µM (active); in [9], 22.4 µM (active).

(Values after PubChem BioAssay (EPA / NIEHS).)
